From PubChem BioAssay
CCHF vOTU inh = CCHFV vOTU protease inhibitors, primary screen, biochemical, Pep-AMC substrate, fluorescence | Crimean-Congo hemorrhagic fever virus L polyprotein viral ovarian tumor (vOTU) protease … | inhibition, % at 11.5 µM | 370,000 compounds, 0.55% hits | AID 651958, 2012; in the data active = inhibition above about 30%
GDH-TPI counter-1 = GDH-TPI coupling enzyme inhibitors, primary screen, artefact control for M. tuberculosis FBA inhibitor project, biochemical, absorbance, full deck. GDH-TPI coupled enzyme counterscreen, NADH absorbance. inhibition, % at 4.8 µM. 360,000 compounds, 1.2% hits. AID 588335, 2011; in the data active = inhibition above about 30%
FBA Mtb inh = Mtb FBA enzyme inhibitors, primary screen, biochemical, fluorescence, strain H37Rv; Fructose-bisphosphate aldolase (Mycobacterium tuberculosis (strain ATCC 25618 / H37Rv)), …; purified M. tuberculosis FBA, fluorescence read-out; inhibition, % at 1 µM; 360,000 compounds, 2.3% hits; AID 588726, 2011
MazEF act = activators of E. coli MazEF toxin-antitoxin RNase, primary screen, biochemical, fluorescence, uHTS | activation, % at 20 µM | FAM/BHQ RNA-DNA oligo cleavage fluorescence, 5 h | AID 504720, 2011 | Endoribonuclease toxin MazF (Escherichia coli (strain K12)), P0AE70 | 350,000 compounds, 0.32% hits; in the data active = activation above about 50%
Target sequence (P0AE70 whole entry, looked up): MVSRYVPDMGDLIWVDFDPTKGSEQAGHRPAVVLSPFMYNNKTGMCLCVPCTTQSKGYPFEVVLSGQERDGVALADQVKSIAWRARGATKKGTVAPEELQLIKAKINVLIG
Mtb bLac sens = beta-lactam sensitization of Mtb H37Rv, H37Rv. M. tuberculosis H37Rv growth with meropenem, percent inhibition. inhibition, % at 25 µM. 330,000 compounds, 0.27% hits. AID 434955, 2010; call rule not given here;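 note: growth measured after seven days incubation then overnight dye step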
Mtb FBA confirm = M. tuberculosis aldolase blockers, biochemical, fluorescence, strain H37Rv, confirmation | shares compounds with FBA Mtb inh | purified M. tuberculosis FBA, fluorescence read-out | inhibition, % at 1 µM | 5,600 compounds, 78% hits | AID 651616, 2012
GDH-TPI counter-2 = GDH-TPI coupling enzyme inhibitors, artefact control for M. tuberculosis FBA inhibitor project, biochemical, fluorescence, high throughput; shares compounds with FBA Mtb inh; GDH-TPI coupled enzyme counterscreen; inhibition, % at 1 µM; 5,600 compounds, 81% hits; in the data active = inhibition above about 10%
Numbers stand for hits. Most compounds without a hit are left out; they make up all but 4% or so of the library. Cut-off read from the data, not from the text of the source, unless noted: active = inhibition above about 27%; inactive = the rest.

`CCCn1c(-c2ccc(OC)cc2)nc2c(=O)n(C)c(=O)[nH]c21` gave CCHF vOTU inh inactive, GDH-TPI counter-1 inactive, FBA Mtb inh 70.7, MazEF act inactive, Mtb bLac sens inactive, Mtb FBA confirm inactive and GDH-TPI counter-2 inactive.
CCC(=O)Nc1cccc(-c2nc3ccccc3o2)c1 was read as CCHF vOTU inh inactive, GDH-TPI counter-1 inactive, FBA Mtb inh inactive, MazEF act inactive and Mtb bLac sens inactive.
For Nc1[nH]ncc1-c1ccc(F)cc1 the results were CCHF vOTU inh inactive, GDH-TPI counter-1 inactive, FBA Mtb inh 107.9, MazEF act inactive, Mtb bLac sens inactive, Mtb FBA confirm inactive and GDH-TPI counter-2 inactive.
O=c1c2[nH]c3ccccc3c2nc2n1CCS2 was read as CCHF vOTU inh inactive, GDH-TPI counter-1 inactive, FBA Mtb inh inactive, MazEF act inactive and Mtb bLac sens inactive.
`CCCC[n+]1ccn(-c2nc3ccccc3nc2[N-]S(=O)(=O)c2ccccc2)c1` gave CCHF vOTU inh inactive, GDH-TPI counter-1 inactive, FBA Mtb inh 33.1, MazEF act inactive, Mtb bLac sens inactive, Mtb FBA confirm active and GDH-TPI counter-2 196.9.
For COc1ccc(/C=N\NC(=O)CN2CCN(Cc3ccccc3)CC2)cc1OCc1ccccc1 the results were CCHF vOTU inh inactive.
For COc1ccc(-c2c(C#N)c(N)nc3c2CCCC3)cc1OC the results were CCHF vOTU inh inactive, GDH-TPI counter-1 inactive, FBA Mtb inh inactive, MazEF act inactive and Mtb bLac sens inactive.
`COc1ccc(C(=O)NCCOc2ccccc2Cl)c(OC)c1OC` gave CCHF vOTU inh inactive, GDH-TPI counter-1 inactive, FBA Mtb inh inactive, MazEF act inactive and Mtb bLac sens inactive.
Screening CNC(=O)c1cc2cc(OC)ccc2oc1=N returned CCHF vOTU inh inactive, GDH-TPI counter-1 inactive, FBA Mtb inh 54, MazEF act inactive, Mtb bLac sens inactive, Mtb FBA confirm 28 and GDH-TPI counter-2 16.
CS(=O)(=O)c1cccc(C(=O)Nc2ccccc2Cc2ccccc2)c1 was read as CCHF vOTU inh inactive, GDH-TPI counter-1 inactive, FBA Mtb inh 57.8, MazEF act inactive, Mtb bLac sens inactive, Mtb FBA confirm 48.5 and GDH-TPI counter-2 inactive.
`CCN(CC)CCNC(=O)c1cc2c(=O)n(C)c3ccccc3c2s1` gave CCHF vOTU inh inactive, GDH-TPI counter-1 inactive, FBA Mtb inh 71, MazEF act inactive, Mtb bLac sens inactive, Mtb FBA confirm 129 and GDH-TPI counter-2 87.
Screening COC(=O)c1cccc(Cn2ccc3ccc(-c4ccc5ccn(C(=O)c6ccc(C)cc6)c5c4)cc32)c1 returned CCHF vOTU inh inactive.
Screening CC1CCN(c2oc(Cc3cccc4ccccc34)nc2C#N)CC1 returned CCHF vOTU inh inactive, GDH-TPI counter-1 inactive, FBA Mtb inh inactive, MazEF act inactive and Mtb bLac sens inactive.
`Cc1ccc(C=Nn2c(-c3n[nH]c4c3CCC4)n[nH]c2=S)s1` gave CCHF vOTU inh inactive.
Screening Clc1ccc2nc(-c3ccco3)c(Cc3ccccc3)n2c1 returned CCHF vOTU inh inactive and FBA Mtb inh inactive.
Cc1ccccc1C(=O)Nc1ccc(C(=O)N/N=C/c2ccncc2)cc1 was read as CCHF vOTU inh inactive, GDH-TPI counter-1 inactive, FBA Mtb inh inactive, MazEF act inactive and Mtb bLac sens inactive.
For O=c1oc(CCO)cc2ccc(C#Cc3ccsc3)cc12 the results were CCHF vOTU inh inactive, GDH-TPI counter-1 inactive, FBA Mtb inh 45, MazEF act inactive, Mtb bLac sens inactive, Mtb FBA confirm 82 and GDH-TPI counter-2 52.
`CCCc1cc(=O)oc2cc(C)cc(OCC(=O)NCCCn3ccnc3)c12` gave CCHF vOTU inh inactive, GDH-TPI counter-1 inactive, FBA Mtb inh 57.1, MazEF act inactive, Mtb bLac sens inactive, Mtb FBA confirm 87.9 and GDH-TPI counter-2 65.0.
